According to PubChem BioAssay AID2570 (National Center for Advancing Translational Sciences (NCATS), 2010):
Inconclusive results are not listed. Values without a mark were called inactive. Calls come from the whole dose curve; as a rule, active = well fitted curve in the direction sought with a large enough effect; inconclusive = small, poorly fitted or top-dose-only effect, or another doubt; inactive = no such curve, though single readings can be large or run the other way.

Biological target: Vasopressin V1b receptor (Homo sapiens) (UniProt P47901)
Sequence (P47901 whole entry, looked up): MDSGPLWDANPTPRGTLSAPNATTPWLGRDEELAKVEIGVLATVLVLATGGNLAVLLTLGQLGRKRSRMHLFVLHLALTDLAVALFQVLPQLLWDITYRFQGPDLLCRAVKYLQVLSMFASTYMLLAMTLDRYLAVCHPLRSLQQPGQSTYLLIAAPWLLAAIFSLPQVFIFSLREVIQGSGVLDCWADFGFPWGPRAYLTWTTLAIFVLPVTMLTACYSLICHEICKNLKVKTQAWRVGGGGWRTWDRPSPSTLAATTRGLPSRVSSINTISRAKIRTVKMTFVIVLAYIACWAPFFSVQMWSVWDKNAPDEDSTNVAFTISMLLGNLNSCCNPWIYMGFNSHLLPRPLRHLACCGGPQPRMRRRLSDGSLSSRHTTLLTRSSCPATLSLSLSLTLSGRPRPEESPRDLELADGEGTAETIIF
Experiment: Counterscreen Concentration-Response Assay for Antagonists of the Neuropeptide S Receptor: Vasopressin Receptor Calcium Signal Transduction
Settings: CHO-AVPR1B, vasopressin-stimulated calcium fluorescence, FDSS
Procedure, shortened: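 CHO cells stably expressing human AVPR1B, calcium-dye loaded, were given compound, then stimulated with 60 nM vasopressin in HBSS/0.1% BSA. Peak kinetic fluorescence was normalized to DMSO and no-signal controls; AC50 from Hill fits.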

How did the max response turn out when `COc1cccc(C2c3c(ncn(-c4cccc(C#N)c4)c3=N)Oc3ccc4ccccc4c32)c1` (stereo unspecified) was run?
The max response was -10.9%.
